Compound activity deposited in PubChem BioAssay by National Center for Advancing Translational Sciences (NCATS).
Shown are actives, neighbours in structure and some others; about 7.4% of the full set was active somewhere.
Rab9 promoter act – activates the Rab9 promoter; Huh7 Rab9 promoter-luciferase reporter, luminescence, 24 h; 2.8% of 320,000 active; Potency, µM (titrated, usually from 9.22 µM), for the others: at the highest dose activation, negative = inhibition, usual class: activators; note: % of control where 0% means no effect; nearly all actives have a fitted effect of over 60% in size
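Quantitative HTS format; Huh7 Rab9-luciferase reporter cells (1500/well) receive compound 2 h post-plating, incubate 24 h at 37 °C, then get luciferase reagent for 10 min before luminescence reading.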
NPC1 promoter act – activators of NPC1 promoter; Potency, µM (series often up to 9.22 µM), for the others: at the top dose activation, usual class: activators; Huh7 NPC1 promoter luciferase reporter, 24 h; AID 485313; 2.4% of 320,000 active; note: % of control where 0% means no effect; nearly all actives have a fitted effect of over 60% in size
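Compounds in DMSO were transferred onto Huh7 NPC1-luciferase reporter cells pre-incubated 2 h; after 24 h at 37 °C, Amplite reagent was dispensed and luminescence recorded 10 min later.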
SMN2 splice up – increases expression of the SMN2 splice variant; Potency, µM (top dose mostly 46.1 µM), for the others: top-dose activity change, positive = activation, usual class: activators; 2.8% of 210,000 active; HEK293 SMN2-luciferase splicing reporter, luminescence, 30-36 h; note: % of control where 0% means no effect; nearly all actives have a fitted effect of over 55% in size
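HEK293 cells carry an SMN2 minigene-luciferase reporter in which exon 7 inclusion puts luciferase in frame. Cells were seeded at 2000 cells/well, attached for 10-12 hours, then exposed to compounds for 30-36 hours at 37C before ONE-Glo luminescence.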
FLuc modulator – counter-screen for miR-21 project: firefly luciferase inhibitors or activators; P08659; purified FLuc, Km substrates, luminescence inhibition; Potency, µM (highest dose often 57.5 µM), for the others: at the top dose activity change, negative = inhibition, most hits filed as inhibitors; 6.9% of 360,000 active; AID 588342;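 note: plate controls were vehicle for no effect and reference inhibitor for full effect; nearly all actives have a fitted effect of over 55% in size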
Target sequence (P08659 whole entry, looked up): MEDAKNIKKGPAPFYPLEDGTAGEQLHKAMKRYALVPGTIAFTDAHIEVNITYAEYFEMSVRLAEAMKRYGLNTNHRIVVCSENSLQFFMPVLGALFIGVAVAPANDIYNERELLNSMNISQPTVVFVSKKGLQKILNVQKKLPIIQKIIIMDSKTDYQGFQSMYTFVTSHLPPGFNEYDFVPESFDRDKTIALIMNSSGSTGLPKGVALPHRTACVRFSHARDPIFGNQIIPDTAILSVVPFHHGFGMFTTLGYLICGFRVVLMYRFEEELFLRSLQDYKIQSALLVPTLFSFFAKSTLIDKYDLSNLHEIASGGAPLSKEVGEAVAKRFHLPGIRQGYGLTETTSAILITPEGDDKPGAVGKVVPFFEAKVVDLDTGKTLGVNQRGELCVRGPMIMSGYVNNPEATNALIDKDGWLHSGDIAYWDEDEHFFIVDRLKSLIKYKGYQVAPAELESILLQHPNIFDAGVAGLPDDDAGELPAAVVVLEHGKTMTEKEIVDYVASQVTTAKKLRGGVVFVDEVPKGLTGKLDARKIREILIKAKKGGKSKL
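Purified P. pyralis luciferase (10nM final) with 10uM D-luciferin and 10uM ATP (Km levels) in 50mM Tris acetate pH 7.5, 10mM Mg acetate, 0.01% Tween-20, 0.05% BSA; qHTS 6-point titration, ~60 µM downward; luminescence read.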
ELG1 genotoxic – genotoxicity induction in ELG1-luciferase HEK293T cells. HEK293T ELG1-luciferase reporter, luminescence, 16 h. Potency, µM (series often up to 46 µM), inactives show at the top dose activity change, positive = activation, actives largely listed as activators. 1.3% of 330,000 active. AID 504466; note: % of control where 0% means no effect; nearly all actives have a fitted effect of over 60% in size
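Luminescence read-out: rising ELG1-luciferase signal, reflecting elevated ELG1 protein under genetic stress, flags genotoxic compounds. Cells were treated for 16 hr at 37 °C before ONE-Glo detection.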
The depositor's hits bear a star; ? = inconclusive; . = not tested or not shown; [ ] = remark or other dose. Calls come from the whole dose curve; as a rule, active = well fitted curve in the direction sought with a large enough effect; inconclusive = small, poorly fitted or top-dose-only effect, or another doubt; inactive = no such curve, though single readings can be large; an effect the other way counts as inactive or inconclusive. Potency is the fitted concentration of half-maximal effect.

SMILES | Rab9 promoter act | NPC1 promoter act | SMN2 splice up | FLuc modulator | ELG1 genotoxic
COc1cc(Cl)c(NC(=O)CCS(=O)(=O)c2cc3c(cc2Cl)NC(=O)CO3)c(OC)c1 | . | . | . | -2% | .
Nc1ccc(N2CCN(c3ncc(C(F)(F)F)cc3Cl)CC2)c(C(F)(F)F)c1 | . | . | -49% | 4% | .
O=C(/C=C/c1ccco1)NC(=S)Nc1cccc(C(=O)O)c1 | 2.8µM* | 4µM* | . | 11µM* | ?
CC1(C)Cc2nc3sc4c(=O)[nH]cnc4c3cc2CS1 | 14% | 26% | ? | 13µM* | ?
CCCOc1ccc(OCCSc2nnc(N)s2)cc1 | ? | ? | ? | 4.8µM* | 13µM*
O=C(CC1C(=O)N(c2ccccc2)C(=O)N1Cc1ccc2c(c1)OCO2)Nc1ccccc1 (stereo not given) | . | . | 4% | -10% | .
Cc1onc(-c2c(F)cccc2Cl)c1C(=O)Nc1sc2c(c1C(N)=O)CCC2 | -6% | -8% | 10% | -2% | -11%
CCOC(=O)c1c(-c2ccccc2)oc2ccc(OCc3ccc(C)cc3)cc12 | . | . | -4% | -3% | .
Cc1c(Cl)cccc1NC(=O)Cn1nc(C)c2sc3ccccc3c2c1=O | . | . | . | 1% | .
Cc1ccc(Nc2cc(-n3nc(C)cc3C)ncn2)c(C)c1 | -3% | 0% | -21% | 1% | -6%
COC(=O)[C@H](COC(C)(C)C)NC(=O)O[C@H]1C(=O)c2ccc(OC)cc2O[C@@H]1c1ccc2c(c1)OCO2 | . | . | 0% | . | .
CCC(=O)Nc1c(C(=O)Nc2cccc(OC)c2)oc2ccccc12 | ? | 27% | 14% | -17% | 3%
O=C(Nc1cccc(NC(=O)c2ccco2)c1)c1ccccc1 | 3% | 2% | . | ? | 0%
CC(C)(C)N=Cc1cc(-c2ccccc2)sc1O | 2.2µM* | 2.8µM* | 22% | 5.4µM* | 9.2µM*
Cn1cc(C(=O)N/N=C/c2ccc(Br)c([N+](=O)[O-])c2)c2ccccc21 | -4% | 0% | . | 0% | ?
COc1cccc(Nc2sc(C(=O)c3ccc(F)cc3)c(N)c2C(=O)NCc2ccc(C)cc2)c1 | . | . | . | 2% | .
COc1ccc(NC(=O)c2ccc3ncsc3c2)cc1 | 1.4µM* | 3.2µM* | . | 8.5µM* | ?
CCOC(=O)c1sc(N2N=C(C)C(N=Nc3cccc(C)c3)C2=O)nc1C (stereo not given) | 15% | 21% | . | 6.7µM* | -3%
CC(OC(=O)c1cc2c(s1)CCCCC2)C(=O)NC(N)=O (stereo not given) | 2% | 3% | 0% | 24µM* | -5%
CCCOc1ccc(-c2nnn(CC(=O)N3CCC(C)CC3)n2)cc1 | 0% | 1% | -35% | 17µM* | 2%
Cc1ccc(C2CCN(C(=O)Nc3ccc(Cl)c(Cl)c3)C2)cc1 (stereo not given) | . | . | . | 4.8µM* | .
CC(C)CC1c2[nH]c3ccccc3c2CCN1C(=O)c1cnccn1 (stereo not given) | 3.5µM* | 3.5µM* | . | 11µM* | ?
N#Cc1cc(-c2ccccc2)[nH]c1-c1nccc2ccccc12 | -5% | -4% | . | ? | -13%
O=C(NC1CCCCCC1)c1cccc(N2CCCC2=O)c1 | 2.2µM* | 3.5µM* | 7.1µM* | 15µM* | ?
NC(=O)CCCCC(N)=O | . | . | 16% | . | .
SMILES | Rab9 promoter act | NPC1 promoter act | SMN2 splice up | FLuc modulator | ELG1 genotoxic
O=C(COc1ccccc1[N+](=O)[O-])Nc1ccc(-c2nc3ccccc3s2)cc1 | . | . | . | -3% | .
C[C@H]1CCCC=CC2C[C@H](OC(=O)CN(C)C)C[C@@H]2[C@@H](O)/C=C\C(=O)O1 (stereo not given in full) | . | . | -37%[9.22 µM] | . | .
CCOc1ccc(N2Cc3ccccc3C2)cc1 | 3.5µM* | ? | ? | 12µM* | 23µM*
CCCCc1nnc(NC(=O)C2=COCCO2)s1 | 4.5µM* | 2.5µM* | . | 17µM* | 15µM*
CC1(C)CC(=O)c2cc(C(=O)Nc3ccc(Cl)cc3)c(=O)[nH]c2C1 | . | . | 8% | 2% | .
CC(C)c1ccc(CNc2nc(-c3ccco3)nn2C(=O)c2ccc([N+](=O)[O-])cc2)cc1 | . | . | . | -10% | .
Cc1cc(N2CCN(c3cccc(C)c3C)CC2)n2cnnc2n1 | . | . | -5% | -8% | .
CCN(Cc1ccccc1)C(=O)Cn1c(=O)cc(C)c2c(C)nn(-c3cccc(F)c3)c21 | . | . | . | 1% | .
COc1ccc(CNC(=O)c2ccc(-c3ccccc3)cc2)cc1OC | 0% | -4% | -32% | 2% | 2%
Nc1ccc(N=Nc2ccccc2)c(N)n1 | 12% | 26% | ? | 17µM* | ?
COc1ccccc1NC(=O)CN(C)S(=O)(=O)c1ccc2c(c1)c(=O)n(C)c(=O)n2C | . | . | -3% | 0% | .
O=C(Nc1ccc(F)cc1)Nc1ccc2c(c1)CCC2 | 2.2µM* | 2.5µM* | . | ? | ?
CCn1c(SCC(=O)N/N=C/c2ccc(OC)c(OC)c2)nc2ccccc21 | -2% | 1% | 4% | 17µM* | 6%
O=C(Nc1nc2ccsc2c(=O)s1)c1ccc(F)cc1Cl | 0.56µM* | 0.71µM* | . | 0.54µM* | 9.2µM*
CCOC(=O)C(=CNc1cc(C)ccn1)C(=O)OCC | -4% | 1% | 1% | -5% | 3%
COc1ccccc1C(=O)Nc1c(C(=O)Nc2ccccc2F)oc2ccccc12 | . | . | -2% | -6% | .
CCOC(=O)c1sc(=NC(=O)c2ccc(OC(C)C)cc2)n(C)c1C | 1% | -18% | -5% | -3% | 5%
Cc1cc(Nc2cccc(C)c2C)n2cnnc2n1 | . | . | -11% | 4% | .
O=C(/C=C/c1ccccc1)Nc1cccnc1 | 2.2µM* | 2.2µM* | . | 6.7µM* | ?
Cc1ccc(SCc2ccc(C(=O)Nc3nccs3)o2)cc1 | ? | ? | . | 15µM* | 8%
O=C(CSc1nnc(NC(=O)c2ccco2)s1)Nc1cccc(F)c1 | ? | ? | . | 6.7µM* | ?
Cc1cc(C(=O)NN=Cc2ccc(OC(=O)c3ccco3)cc2)c(C)o1 | . | . | . | . | 0%
Cc1nc(NC2CCCCC2)c2nc(-c3ccccc3)n(CCCN3CCCCC3C)c2n1 (stereo not given) | . | . | -24% | . | .
CC(=O)c1sc(NC(=O)c2ccccc2F)nc1-c1ccccc1 | 1.8µM* | 2.2µM* | 11µM* | 12µM* | -17%
COc1ccc(-n2nc3c(c2NC(=O)C(=O)N2CCN(C)CC2)CSC3)cc1 | . | . | . | 4% | .
Cn1c(-c2cc3ccccc3oc2=O)nc2ccccc21 | 3.5µM* | 4.5µM* | . | 21µM* | ?
CCn1c(O)c(C=NC2CCCC(C)C2C)sc1=S (stereo not given) | ? | ? | . | 15µM* | ?
CC(=O)Nc1ccc(-c2cc(C(=O)O)c3c(-c4ccccc4)[nH]nc3n2)cc1 | . | . | -6% | ? | .
COc1cccc(-c2cc(C(=O)N3CCc4ccccc4C3)no2)c1 | -3% | -2% | 11% | ? | ?
